PubChem BioAssay (EPA / NIEHS)
Active and inactive are the calls of the source. How the source made its calls: active means hit-call score of the fitted dose curve at least 0.9, where 1 is the maximum; inactive means score below 0.9.

Test: APR_HepG2_NuclearSize_72hr: Apredica 72-hour HepG2 Assay for Nuclear Size (AID 2282925)
Details: high-content imaging, actives raise or lower the signal
Method: APR_HepG2_72hr is a cell-based, multiplexed-readout assay that uses HepG2, a human liver cell line, with measurements taken at 72 hours after chemical dosing in a 384-well plate.APR_HepG2_NuclearSize_72hr is one of 10 assay component(s) measured or calculated from the APR_HepG2_72hr assay. It is designed to make measurements of cell phenotype, a form of morphology reporter, as detected with fluorescence intensity signals by HCS Fluorescent Imaging technology.Data from the assay component APR_HepG2_NuclearSize_72hr was analyzed into 1 assay endpoint. This assay endpoint, APR_HepG2_NuclearSize_72hr, was analyzed with bidirectional fitting relative to DMSO as the negative control and baseline of activity. Using a type of morphology reporter, measures of all nuclear dna for gain or loss-of-signal activity can be used to understand the signaling at the nuclear-level. Furthermore, this assay endpoint can be referred to as a primary readout, because this assay has produced multiple assay endpoints where this one serves a signaling function. To generalize the intended target to other relatable targets, this assay endpoint is annotated to the cell morphology intended target family, where the subfamily is organelle conformation.
Cells were treated with dimethyl sulfoxide (DMSO) as a solvent control at a final concentration of 0.5% v/v or with compounds in DMSO with a resulting final DMSO concentration of 0.5% v/v. Compound treatment was done at concentrations of 0.39, 0.78, 1.56, 3.12, 6.24, 12.5, 25, 50, 100, and 200 uM in duplicate on each plate. Cells were treated with compounds for 1, 24, or 72 hr. Carbonyl […] m-chloro-phenylhydrazone (CCCP) and taxol were used as positive controls for mitochondrial function and cytoskeletal stability, respectively; DMSO served as the negative control for this experiment. Cells were fixed by the direct addition of 50 uL formaldehyde in Hank's Balanced Salt Solution (HBSS) to a final concentration of 3.7%. After incubation in the fixation medium for 30 min at room temperature (293-298 K), cells were rinsed twice with HBSS and treated with cell permeabilization buffer (16 uL of 0.5% Triton X-100) for 10 min at room temperature (293-298 K) before labeling. For mitochondrial membrane potential and mitochondrial measurements, pre-fixed cells were incubated with 50 uL of MitoTracker Red CMXRos (Invitrogen) at a concentration of 250 nM for 30 min before fixation. In the remaining cases, post-fixed cells were labeled by incubation with a multiplexed mixture of primary antibodies in HBSS for 60 min at room temperature (293-298 K) to detect immunoreactivity of c-Jun (1:500), phospho-histone H3 (1:100), phospho-histone H2A.x (1:200), p53 (1:400), alpha-tubulin (1:200) and Hoechst 33342 (2 ug/mL). Cells were labeled for multiplexed imaging on two separate plates: a) Hoechst 33342, MitoTracker Red, phospho-histone H3, and alpha-tubulin, and b) Hoechst 33342, phospho-histone H2A.x, and c-Jun. A final rinse with HBSS (50 uL) was performed before analysis. The primary and secondary antibodies for the proteins were phospho-histone H3 (rabbit anti-phospho-histone H3 and FITC-donkey anti-rabbit IgG), phospho-histone H2A.x (mouse anti-phospho-histone H2A.x and FITC-donkey anti-mouse IgG), c-Jun (rabbit anti-phospho-c-Jun and Cy3-donkey anti-rabbit IgG), p53 (sheep anti-p53 and Cy5-donkey anti-sheep IgG), alpha-tubulin (mouse anti-alpha-tubulin and Cy5-donkey anti-mouse IgG). These antibodies are available as the CellCiphr HepG2 assay kit (Millipore).Digital images of each well were captured using a Cellomics ArrayScan VTI (Thermo Scientific Cellomics) (0.8 NA objective, 0.63x optical coupler, and XF-93 filter set) at 20x magnification. The images were acquired using the autofocus feature of the ArrayScan instrument, which entails the following steps. First, the camera focuses on channel 1 (Hoechst 33342), where nuclei are identified. Second, a Z offset of 1 um is used for capturing mitochondria (MitoTracker Red). […]

Structure (SMILES)	outcome	AC50
CC(=O)Oc1ccccc1C(=O)O	inactive	–
Cc1nc(-c2ccc3c(c2)CCN(CCC2CCC(NC(=O)/C=C/c4ccc(F)cc4)CC2)CC3)no1 (stereo not given)	inactive	–
CC1(C)NC(=O)NC1=O	inactive	–
Cc1cc(=O)[nH]c(=S)[nH]1	inactive	–
CCCCN(CCCC)CCCC	inactive	–
CCCCCCCCCCCCCCCCCC(=O)O	inactive	–
CC1=C(/C=C/C(C)=C/C=C/C(C)=C/CO)C(C)(C)CCC1	inactive	–
FC(F)(F)C(F)(F)C(F)(F)C(F)(F)C(F)(F)C(F)(F)CCI	inactive	–
COCCOCCOC	inactive	–
CCc1c(C(=O)NN2CCCCC2)nn(-c2ccc(Cl)cc2Cl)c1-c1ccc(Br)cc1	inactive	–
O=C(N[C@@H](Cc1ccccc1)[C@@H](O)C(=O)N1C[C@@H](O)[C@@H](O)C1)c1cc2cc(Cl)ccc2[nH]1	inactive	–
Nc1ccc(S(=O)(=O)c2ccc(N)cc2)cc1	inactive	–
Oc1ccc2ccccc2c1N=Nc1ccccc1	inactive	–
CCCCCCCC=O	inactive	–
COc1cccc2c1C(=O)c1c(O)c3c(c(O)c1C2=O)C[C@@](O)(C(=O)CO)C[C@@H]3O[C@H]1C[C@H](N)[C@H](O)[C@H](C)O1	inactive	–
NCCO	inactive	–
CCCCCCCCCCC	inactive	–
CCNc1cccc(C)c1	inactive	–
Oc1ccc2c(c1)OC[C@@H](N1CCC(O)(c3ccc(F)cc3)CC1)[C@H]2O	inactive	–
C=CCOC(=O)c1ccccc1C(=O)OCC=C	inactive	–

Structure (SMILES)	outcome	AC50
Cc1ccc(C(C)C)c(O)c1	inactive	–
COc1cc(C=O)ccc1O	inactive	–
CCCCCCCCCCO	inactive	–
COc1ccc(C)cc1N	inactive	–
CCCCCCCCCCCCCO	inactive	–
C[Si]1(C)O[Si](C)(C)O[Si](C)(C)O[Si](C)(C)O1	inactive	–
Clc1cc(Cl)c(Cl)cc1Cl	inactive	–
CNCc1cc(F)ccc1Oc1ccc(Cl)c(Cl)c1	–	103 µM (active)
Cc1ccc(C)c(O)c1C	inactive	–
CCOC(=O)CCC(=O)OCC	inactive	–
Cc1nc(C)nc(N2C[C@@H](C)N(c3ccnc([C@@H](C)O)n3)[C@@H](C)C2)n1	inactive	–
CC(=O)OC/C=C(\C)CCC=C(C)C	inactive	–
COC(=O)c1ccc(O)cc1	inactive	–
CCCCCCC(=O)OCC	inactive	–
OC[C@@H](O)[C@@H](O)[C@H](O)[C@H](O)CO	inactive	–
O=C(OCCCCCOC(=O)c1ccccc1)c1ccccc1	inactive	–
Cc1cc(NC(=O)C(=O)O)cc(C)c1Oc1ccc(O)c2c1CCC2	inactive	–
CC=Cc1ccc(O)c(OC)c1	inactive	–
Cc1cccc(Nc2cc(Cl)nc(SCC(=O)O)n2)c1C	inactive	–
CC(C)(C)c1cc(O)c(C(C)(C)C)cc1O	–	26 µM (active)
